The target in test [1] is Tyrosine-protein kinase SYK (Homo sapiens) (UniProt P43405). To be noted: at 10 µM.
Test [2] has as its target T1, Mitogen-activated protein kinase kinase kinase 7 (Homo sapiens) (UniProt O43318).
T1 sequence (whole entry): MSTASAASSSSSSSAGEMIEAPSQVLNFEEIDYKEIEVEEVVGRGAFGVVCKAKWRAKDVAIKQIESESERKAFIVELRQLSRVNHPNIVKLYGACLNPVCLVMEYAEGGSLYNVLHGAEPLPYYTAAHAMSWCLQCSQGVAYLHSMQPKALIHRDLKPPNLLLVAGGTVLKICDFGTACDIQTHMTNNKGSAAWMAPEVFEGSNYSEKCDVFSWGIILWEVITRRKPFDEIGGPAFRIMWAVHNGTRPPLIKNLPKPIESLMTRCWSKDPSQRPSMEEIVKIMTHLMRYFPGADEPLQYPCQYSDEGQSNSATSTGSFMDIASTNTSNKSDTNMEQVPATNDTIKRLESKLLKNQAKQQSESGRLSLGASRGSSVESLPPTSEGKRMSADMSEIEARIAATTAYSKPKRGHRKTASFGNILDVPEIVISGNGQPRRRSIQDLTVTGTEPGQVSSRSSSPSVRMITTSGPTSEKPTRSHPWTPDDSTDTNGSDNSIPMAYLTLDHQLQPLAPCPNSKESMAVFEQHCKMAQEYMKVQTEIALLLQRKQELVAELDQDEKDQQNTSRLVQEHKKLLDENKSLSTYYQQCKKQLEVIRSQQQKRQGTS
To be noted: at 1 µM.

For test [3], the target named is T1, Mitogen-activated protein kinase kinase kinase 7 (Homo sapiens). Conditions: at 10 µM.
For test [4], the target named is T2, Serine/threonine-protein kinase TAO1 (Homo sapiens) (UniProt Q7L7X3).
T2 sequence (whole entry): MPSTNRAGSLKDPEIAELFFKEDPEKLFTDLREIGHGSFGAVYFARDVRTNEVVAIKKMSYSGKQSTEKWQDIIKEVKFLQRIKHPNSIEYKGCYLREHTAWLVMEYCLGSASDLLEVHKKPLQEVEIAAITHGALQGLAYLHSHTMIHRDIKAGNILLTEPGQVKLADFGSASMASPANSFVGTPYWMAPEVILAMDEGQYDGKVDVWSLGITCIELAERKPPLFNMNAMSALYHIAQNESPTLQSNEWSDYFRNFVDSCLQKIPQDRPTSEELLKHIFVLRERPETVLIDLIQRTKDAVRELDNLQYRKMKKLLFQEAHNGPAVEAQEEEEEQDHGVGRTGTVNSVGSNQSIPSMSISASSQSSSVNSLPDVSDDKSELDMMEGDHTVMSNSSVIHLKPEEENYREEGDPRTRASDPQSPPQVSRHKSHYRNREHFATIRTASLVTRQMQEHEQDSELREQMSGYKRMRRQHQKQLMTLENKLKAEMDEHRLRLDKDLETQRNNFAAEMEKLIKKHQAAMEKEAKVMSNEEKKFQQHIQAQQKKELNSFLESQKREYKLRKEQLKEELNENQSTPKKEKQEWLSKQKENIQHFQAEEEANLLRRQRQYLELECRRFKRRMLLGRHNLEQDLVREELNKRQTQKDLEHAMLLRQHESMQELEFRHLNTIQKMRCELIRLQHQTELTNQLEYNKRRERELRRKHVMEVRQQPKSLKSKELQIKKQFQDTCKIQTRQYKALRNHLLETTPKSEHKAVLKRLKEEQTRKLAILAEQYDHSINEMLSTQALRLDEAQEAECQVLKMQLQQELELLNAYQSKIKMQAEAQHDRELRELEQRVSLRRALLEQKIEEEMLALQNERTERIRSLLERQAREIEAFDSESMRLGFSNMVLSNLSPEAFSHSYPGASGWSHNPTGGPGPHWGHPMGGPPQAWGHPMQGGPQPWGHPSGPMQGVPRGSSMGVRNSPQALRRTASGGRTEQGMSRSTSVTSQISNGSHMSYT
Conditions: at 1 µM.

For test [5], the target named is T2, Serine/threonine-protein kinase TAO1 (Homo sapiens). Conditions: at 10 µM.
Test [6] addresses T3, Serine/threonine-protein kinase TAO2 (Homo sapiens) (UniProt Q9UL54).
T3 sequence (whole entry): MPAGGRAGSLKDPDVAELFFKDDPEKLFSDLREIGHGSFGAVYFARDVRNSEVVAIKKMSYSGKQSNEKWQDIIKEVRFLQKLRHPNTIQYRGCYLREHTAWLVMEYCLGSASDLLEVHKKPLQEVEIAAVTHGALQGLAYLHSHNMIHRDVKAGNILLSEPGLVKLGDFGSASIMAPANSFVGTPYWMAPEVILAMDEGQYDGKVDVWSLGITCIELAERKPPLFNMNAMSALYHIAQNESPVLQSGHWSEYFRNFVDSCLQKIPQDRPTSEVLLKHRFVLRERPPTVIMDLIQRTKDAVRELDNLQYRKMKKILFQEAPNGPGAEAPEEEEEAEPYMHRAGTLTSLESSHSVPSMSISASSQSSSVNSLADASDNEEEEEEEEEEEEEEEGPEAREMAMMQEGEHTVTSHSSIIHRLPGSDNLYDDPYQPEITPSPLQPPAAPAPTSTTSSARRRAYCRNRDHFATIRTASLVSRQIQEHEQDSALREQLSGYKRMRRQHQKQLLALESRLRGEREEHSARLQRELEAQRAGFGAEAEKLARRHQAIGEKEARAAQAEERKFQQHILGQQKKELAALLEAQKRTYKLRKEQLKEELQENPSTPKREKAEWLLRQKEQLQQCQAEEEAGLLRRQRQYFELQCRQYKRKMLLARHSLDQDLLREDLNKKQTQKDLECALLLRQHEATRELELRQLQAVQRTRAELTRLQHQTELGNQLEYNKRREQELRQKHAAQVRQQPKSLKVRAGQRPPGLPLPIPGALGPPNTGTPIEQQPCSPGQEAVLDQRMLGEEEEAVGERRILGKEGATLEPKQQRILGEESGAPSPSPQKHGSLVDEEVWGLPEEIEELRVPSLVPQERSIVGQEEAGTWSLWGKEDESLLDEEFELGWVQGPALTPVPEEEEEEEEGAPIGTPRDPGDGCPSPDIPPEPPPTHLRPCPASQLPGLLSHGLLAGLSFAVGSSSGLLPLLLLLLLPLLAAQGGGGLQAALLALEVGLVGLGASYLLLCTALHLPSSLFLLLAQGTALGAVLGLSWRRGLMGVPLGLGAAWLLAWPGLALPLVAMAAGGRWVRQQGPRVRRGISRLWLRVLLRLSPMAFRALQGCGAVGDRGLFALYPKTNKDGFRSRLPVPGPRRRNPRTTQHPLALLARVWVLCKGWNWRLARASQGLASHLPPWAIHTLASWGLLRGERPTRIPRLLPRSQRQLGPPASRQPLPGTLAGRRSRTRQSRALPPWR
Conditions: at 1 µM.

In test [7] the target is T3, Serine/threonine-protein kinase TAO2 (Homo sapiens). Conditions: at 10 µM.
The target in test [8] is T4, Serine/threonine-protein kinase TAO3 (Homo sapiens) (UniProt Q9H2K8).
T4 sequence (whole entry): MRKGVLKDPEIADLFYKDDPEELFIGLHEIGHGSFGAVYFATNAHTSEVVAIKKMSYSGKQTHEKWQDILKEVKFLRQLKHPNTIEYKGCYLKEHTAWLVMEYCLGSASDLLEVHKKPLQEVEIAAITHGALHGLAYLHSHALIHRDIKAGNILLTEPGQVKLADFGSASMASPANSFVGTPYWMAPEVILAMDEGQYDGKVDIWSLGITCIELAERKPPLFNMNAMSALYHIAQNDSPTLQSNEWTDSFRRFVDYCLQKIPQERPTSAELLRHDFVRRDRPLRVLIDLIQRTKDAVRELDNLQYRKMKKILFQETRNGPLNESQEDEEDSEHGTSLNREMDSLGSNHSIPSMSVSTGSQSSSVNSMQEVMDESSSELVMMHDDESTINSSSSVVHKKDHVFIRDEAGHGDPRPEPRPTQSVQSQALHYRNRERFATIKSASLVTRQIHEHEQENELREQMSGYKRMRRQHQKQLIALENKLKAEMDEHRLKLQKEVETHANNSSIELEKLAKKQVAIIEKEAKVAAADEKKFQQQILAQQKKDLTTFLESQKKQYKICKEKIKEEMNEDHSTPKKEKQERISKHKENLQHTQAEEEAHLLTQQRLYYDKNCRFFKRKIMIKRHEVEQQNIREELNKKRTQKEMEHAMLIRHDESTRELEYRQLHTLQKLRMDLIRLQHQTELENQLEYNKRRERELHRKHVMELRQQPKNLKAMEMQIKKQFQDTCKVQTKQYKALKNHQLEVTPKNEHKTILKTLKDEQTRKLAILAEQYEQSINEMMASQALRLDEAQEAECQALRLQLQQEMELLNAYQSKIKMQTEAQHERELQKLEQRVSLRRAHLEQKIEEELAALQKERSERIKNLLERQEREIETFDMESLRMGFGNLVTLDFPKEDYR
Conditions: at 1 µM.

`O=C1Nc2ccc(Cl)cc2/C1=C/c1cc(Cl)c(O)c(Cl)c1`: the residual activity in test [1] was 56%; in test [2] it was 83%; in test [3] it was 75%; in test [4], 62%; in test [5] it was 35%; in test [6], 72%. Also, the residual activity in test [7] was found to be 58%; in test [8], 61%.

Values taken from ChEMBL document CHEMBL2218924, “A broad activity screen in support of a chemogenomic map for kinase signalling research and drug discovery” (Biochem J, 2013).
